Source: PubChem BioAssay AID1159580 (chemical genetic matrix, 2015)
Several values for one entry are separate records, joined by “and”; a condition that tells them apart may be missing. Equal entries are not always repeated. The whole screen tested about 5,500 compounds, of which about 2,000 (36%) were called active. Inconclusive results (about 18%) are left out. Rule as the data show it: active = normalized growth mostly below about 0.91 (no sharp cut-off); inconclusive = no clear call, values can overlap the other calls; inactive = mostly above about 0.92. The list shows a part of the results.

Assay: chemical genetic growth profiling, strain panel (AID 1159580);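 also: tested at 20 µM; growth read once vehicle control cultures reached saturation at 30 °C; 1 = growth at the plate median or of vehicle wells; lower values mean less growth of the strain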
Conditions: S. cerevisiae deletion strains, growth OD

Measured: normalized growth

O=C(O)CCC(=O)OC[C@@H](NC(=O)C(Cl)Cl)[C@H](O)c1ccc([N+](=O)[O-])cc1
inactive: locus YAL021C, strain ccr4, stronger effect = lower value 0.99 | locus YAL026C, strain drs2, stronger effect = lower value 0.993 | locus YAL030W, strain snc1, stronger effect = lower value 0.981 | locus YBL061C, strain skt5, stronger effect = lower value 0.971 | locus YBR009C, strain hhf1, stronger effect = lower value 0.956 | locus YBR021W, strain FUR4, stronger effect = lower value 1.02 | locus YBR023C, strain chs3, stronger effect = lower value 0.976 | locus YBR171W, strain sec66, stronger effect = lower value 0.962 | locus YBR229C, strain ROT2, stronger effect = lower value 0.951 | locus YBR231C, strain swc5, stronger effect = lower value 1 | locus YBR279W, strain paf1, stronger effect = lower value 0.989 | locus YCL011C, strain gbp2, stronger effect = lower value 0.942 | locus YCL016C, strain dcc1, stronger effect = lower value 0.953 | locus YCL029C, strain bik1, stronger effect = lower value 0.986 | locus YCL061C, strain MRC1, stronger effect = lower value 0.981 | locus YCL069W, strain vba3, stronger effect = lower value 0.982 | locus YCR088W, strain abp1, stronger effect = lower value 0.986 | locus YDL005C, strain med2, stronger effect = lower value 0.984 | locus YDL035C, strain GPR1, stronger effect = lower value 0.974 | locus YDL040C, strain nat1, stronger effect = lower value 0.996 | locus YDL074C, strain BRE1, stronger effect = lower value 0.98 | locus YDL101C, strain DUN1, stronger effect = lower value 0.995 | locus YDL134C, strain PPH21, stronger effect = lower value 0.964 | locus YDL185W, strain tfp1, stronger effect = lower value 0.96 | locus YDL192W, strain arf1, stronger effect = lower value 0.979 | locus YDR001C, strain nth1, stronger effect = lower value 0.975 | locus YDR069C, strain doa4, stronger effect = lower value 1.01 | locus YDR101C, strain arx1, stronger effect = lower value 0.963 | locus YDR137W, strain rgp1, stronger effect = lower value 0.963 | locus YDR150W, strain NUM1, stronger effect = lower value 0.982 | locus YDR159W, strain sac3, stronger effect = lower value 0.997 | locus YDR162C, strain NBP2, stronger effect = lower value 0.93 | locus YDR195W, strain ref2 1 | locus YDR297W, strain sur2, stronger effect = lower value 0.964 | locus YDR318W, strain mcm21, stronger effect = lower value 0.99 | locus YDR334W, strain swr1, stronger effect = lower value 0.945 | locus YDR335W, strain msn5, stronger effect = lower value 0.973 | locus YDR388W, stronger effect = lower value 0.983 | locus YDR392W, strain spt3, stronger effect = lower value 0.914 | locus YDR502C, strain sam2, stronger effect = lower value 0.991 | locus YEL003W, strain gim4, stronger effect = lower value 0.982 | locus YEL037C, strain rad23, stronger effect = lower value 0.991 | locus YEL061C, strain CIN8 (second series), stronger effect = lower value 0.987 | locus YEL061C, strain CIN8, stronger effect = lower value 0.988 | locus YER015W, strain faa2, stronger effect = lower value 0.989 | locus YER016W, strain bim1, stronger effect = lower value 0.988 | locus YER110C, stronger effect = lower value 0.964 | locus YER111C, strain swi4, stronger effect = lower value 0.982 | locus YER155C, strain BEM2 (second series), stronger effect = lower value 1.04 | locus YER155C, strain BEM2, stronger effect = lower value 0.989 | locus YER167W, strain BCK2, stronger effect = lower value 0.997 | locus YFR010W, strain ubp6, stronger effect = lower value 0.979 | locus YGL078C, strain dbp3, stronger effect = lower value 0.995 | locus YGL167C, strain pmr1, stronger effect = lower value 0.974 | locus YGL173C, strain kem1, stronger effect = lower value 0.967 | locus YGL227W, strain vid30, stronger effect = lower value 0.977 | locus YGL240W, strain doc1, stronger effect = lower value 1 | locus YGL248W, strain PDE1, stronger effect = lower value 1.01 | locus YGL253W, strain hxk2, stronger effect = lower value 0.968 | locus YGR135W, strain pre9, stronger effect = lower value 1.03 | locus YGR229C, strain SMI1, stronger effect = lower value 0.969 | locus YGR252W, strain gcn5, stronger effect = lower value 1.07 | locus YHR013C, strain ard1, stronger effect = lower value 0.955 | locus YHR027C, strain rpn1, stronger effect = lower value 0.956 | locus YHR030C, strain SLT2, stronger effect = lower value 0.974 | locus YHR079C, strain IRE1 (second series), stronger effect = lower value 0.989 | locus YHR079C, strain IRE1, stronger effect = lower value 0.961 | locus YHR094C, strain hxt1, stronger effect = lower value 0.979 | locus YHR129C, strain ARP1, stronger effect = lower value 0.982 | locus YHR142W, strain chs7, stronger effect = lower value 0.926 | locus YHR200W, strain rpn10, stronger effect = lower value 0.981 | locus YIL066C, strain RNR3, stronger effect = lower value 0.947 | locus YIL073C, strain SPO22, stronger effect = lower value 0.988 | locus YIL125W, strain kgd1, stronger effect = lower value 0.983 | locus YIR030C, strain dcg1, stronger effect = lower value 0.98 | locus YJL092W, strain hpr5, stronger effect = lower value 0.981 | locus YJL095W, strain BCK1 (second series), stronger effect = lower value 0.972 | locus YJL095W, strain BCK1, stronger effect = lower value 1.04 and 0.971 | locus YJL115W, strain asf1, stronger effect = lower value 0.969 | locus YJL129C, strain trk1, stronger effect = lower value 0.968 | locus YJL134W, strain LCB3, stronger effect = lower value 0.982 | locus YJL154C, strain vps35, stronger effect = lower value 0.975 | locus YJL164C, strain tpk1, stronger effect = lower value 0.968 | locus YJL166W, strain qcr8, stronger effect = lower value 0.964 | locus YJL168C, strain set2, stronger effect = lower value 0.983 | locus YJL187C, strain SWE1 (second series), stronger effect = lower value 1 | locus YJL187C, strain SWE1, stronger effect = lower value 0.975
